Records with an inconclusive call do not appear. Values without a mark were called inactive. Activity calls are given as the source filed them. Unless noted, the call rests on the fitted dose curve; in most records, active means well fitted cell-killing curve with a large enough effect in the repeat runs (not every such curve was filed as active); inconclusive means weak or mixed curves, or effect the other way; inactive means no such curve, though single readings can be large or run the other way.

We go through 33 molecules from PubChem BioAssay (Tox21).
On the % scale 0 is the no-effect control and ±100 the full control effect.

Chain of Nuclear receptor subfamily 1 group I member 3 (Homo sapiens) (Q14994 whole entry, looked up): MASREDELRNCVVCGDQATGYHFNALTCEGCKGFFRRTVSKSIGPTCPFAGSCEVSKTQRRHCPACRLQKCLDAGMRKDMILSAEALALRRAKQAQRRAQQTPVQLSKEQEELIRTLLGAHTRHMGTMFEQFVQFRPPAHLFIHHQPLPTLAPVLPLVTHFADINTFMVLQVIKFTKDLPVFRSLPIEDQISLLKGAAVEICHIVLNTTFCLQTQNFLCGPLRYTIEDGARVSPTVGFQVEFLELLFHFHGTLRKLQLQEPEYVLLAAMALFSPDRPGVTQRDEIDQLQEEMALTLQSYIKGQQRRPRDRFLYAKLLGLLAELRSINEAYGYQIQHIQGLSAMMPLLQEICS

The first test addresses Nuclear receptor subfamily 1 group I member 3 (Homo sapiens) (UniProt Q14994). The test can be described thus: qHTS assay to identify small molecule antagonists of the constitutive androstane receptor (CAR) signaling pathway (AID 1224838; active means well fitted curve in the direction sought with a large enough effect in the repeat runs; an effect the other way counts as inactive or inconclusive; further: nearly all actives have a fitted effect of over 40% in size). Particulars: HepG2-CYP2B6-hCAR luciferase, CITCO-stimulated, 24 h; series mostly up to 92.4 µM; activity, negative = inhibition: at the top concentration. The essentials:
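Compounds were titrated across 15 concentrations onto HepG2 cells double-stably expressing hCAR and a CYP2B6-2.2kb reporter, together with 50 nM CITCO (final). After 24 h at 37 C, luciferase activity was measured by luminescence.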
For the molecule `CCCCC/C=C\C/C=C\CCCCCCCC(=O)NC(C)c1ccccc1` (centres undefined), the “activity, negative = inhibition” value was 53.1% [at 42.5 µM].

Another test has the same target. Put plainly: qHTS assay to identify small molecule agonists of the constitutive androstane receptor (CAR) signaling pathway (AID 1224839; active means well fitted curve in the direction sought with a large enough effect in the repeat runs; an effect the other way counts as inactive or inconclusive; further: nearly all actives have a fitted effect of over 15% in size; further: potency means the concentration at half of the fitted maximal effect). The following applies: HepG2 hCAR CYP2B6-luciferase, agonist mode, 24 h; series mostly up to 42.5 µM; activation: at the top concentration. The essentials: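 HepG2 cells stably expressing hCAR and a CYP2B6-2.2kb luciferase reporter were treated with compounds at 15 concentrations plus 0.75 uM PK11195 (final) for 24 h at 37 C; luminescence was read after ONE-Glo addition.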
As for `C=C(C)C(=O)OCCO`, the “activation” value was -2.34% [at 92.4 µM].

On to `CCOc1ccc(O)cc1`, for which the “activation” value is 5.13% [at 92.4 µM].

`Cn1c(=O)cc(Oc2ccc(F)cc2F)c2cnc(NCC(C)(C)O)nc21`: the “activation” value was -0.445% [at 92.4 µM].

Turning to `CCOc1ccc(N=Nc2ccc(/C=C/c3ccc(N=Nc4ccc(OCC)cc4)cc3S(=O)(=O)O)c(S(=O)(=O)O)c2)cc1`, the “activation” value is -2.73% [at 92.4 µM].

As for `CCCCCCCCCCCc1ccccc1`, the “activation” value was 0.142% [at 92.4 µM].

Take `Nc1ccc(S(=O)(=O)Nc2ccccc2)cc1`: the “activation” value was -0.0562%.

For the molecule `CCCCCCCCCCCCCCOS(=O)(=O)O`, the “activation” value is -2.51% [at 92.4 µM].

As to `CC(=O)c1ccc2c(c1)N(CCCN1CCC(CCO)CC1)c1ccccc1S2`, the “activation” value is -4.74%.

On to `CNCCCCOc1ccccc1Cc1ccccc1`, for which the “activation” value is -16.6%.

Regarding `Nc1cc(C(=O)O)c(O)c(S(=O)(=O)O)c1`, the “activation” value is -0.917% [at 92.4 µM].

Consider `CC(=O)OC[C@H]1O[C@@H](n2ncc(=O)[nH]c2=O)[C@H](OC(C)=O)[C@@H]1OC(C)=O`, for which the “activation” value was 0.94%.

Regarding `CCCCC(CC)CN1C(=O)C2C3C=CC(C3)C2C1=O` (centres undefined), the Potency is 30.6 µM (active).

For `O=CC1CC=CCC1` (centres undefined), the “activation” value was 0% [at 92.4 µM].

On to `CN(Cc1ccc(C(C)(C)C)cc1)Cc1cccc2ccccc12`, for which the “activation” value is 4.66%.

With `CCCCC/C=C\C/C=C\CCCCCCCC(=O)NC(C)c1ccccc1` (centres undefined), the “activation” value is 0.79%.

Tested on in the next test: not listed separately
Put plainly: qHTS assay to identify small molecule antagonists of the estrogen related receptor signaling pathway with the pleiotropic PPARgamma coactivator (PGC) from Tox21 10K library - cell viability counter screen (AID 1224840). Further: nearly all actives have a fitted effect of over 40% in size. Further: potency means the concentration at half of the fitted maximal effect. The following applies: PGC/ERR reporter cells viability, CellTiter-Fluor, 17.5 h; series mostly up to 92.4 µM; viability change, negative = cytotoxic: at the top concentration. In a few lines: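 Step one, plate 2,000 PGC/ERR cells per well; step two, incubate 6 h at 37 C/5% CO2; step three, pin-transfer compounds; step four, incubate 17.5 h; step five, add CellTiter-Fluor and read fluorescence after 30 min.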
For the molecule `O=C(O)C1(C(=O)O)CCC1.[NH2-].[NH2-].[Pt+2]`, the “viability change, negative = cytotoxic” value was 1.38% [at 42.5 µM].

On to `CC/C=C\CCOC(=O)CC`, for which the “viability change, negative = cytotoxic” value is 0.711%.

Take `C=C(C)C(=O)OCCO`: the “viability change, negative = cytotoxic” value is 1.51%.

In the case of `CCOc1ccc(O)cc1`, the “viability change, negative = cytotoxic” value is 6.69%.

As to `Cn1c(=O)cc(Oc2ccc(F)cc2F)c2cnc(NCC(C)(C)O)nc21`, the “viability change, negative = cytotoxic” value was -13.1%.

In the case of `CCOc1ccc(N=Nc2ccc(/C=C/c3ccc(N=Nc4ccc(OCC)cc4)cc3S(=O)(=O)O)c(S(=O)(=O)O)c2)cc1`, the Potency is 47.8 µM (active).

Regarding `CCCCCCCCCCCc1ccccc1`, the “viability change, negative = cytotoxic” value was -0.382%.

For the molecule `Nc1ccc(S(=O)(=O)Nc2ccccc2)cc1`, the “viability change, negative = cytotoxic” value was 14.3% [at 42.5 µM].

For the molecule `C=CC(=O)OCCOc1ccccc1`, the “viability change, negative = cytotoxic” value was -11.9%.

As for `C/C=C/C=C/CO`, the “viability change, negative = cytotoxic” value was 4.35%.

For `CCCCCCCCCCCCCCOS(=O)(=O)O`, the “viability change, negative = cytotoxic” value is -22.5%.

For `O=S(=O)(Oc1ccc(Cl)cc1)c1ccccc1`, the “viability change, negative = cytotoxic” value was 0.191%.

With `CCCCO`, the “viability change, negative = cytotoxic” value was -3.11%.

`CC(=O)[O][Al]`: the “viability change, negative = cytotoxic” value is -4.2%.

As for `CC(=O)c1ccc2c(c1)N(CCCN1CCC(CCO)CC1)c1ccccc1S2`, the “viability change, negative = cytotoxic” value was -24.6% [at 42.5 µM].

For the molecule `CN1CCN(C(c2ccccc2)c2ccccc2)CC1`, the “viability change, negative = cytotoxic” value was 17.9% [at 42.5 µM].

On to `OC(C#CCN1CCCC1)(c1ccccc1)c1ccccc1`, for which the “viability change, negative = cytotoxic” value was -1.49% [at 42.5 µM].

As to `CNCCCCOc1ccccc1Cc1ccccc1`, the Potency was 29.8 µM (active).

With `Cc1cccc(Nc2ccccc2)c1`, the “viability change, negative = cytotoxic” value is -0.66%.

Take `Cc1ccc(C(=O)Oc2ccc(C(O)CNC(C)(C)C)cc2OC(=O)c2ccc(C)cc2)cc1` (centres undefined): the “viability change, negative = cytotoxic” value was -0.154% [at 42.5 µM].

For `Nc1cc(C(=O)O)c(O)c(S(=O)(=O)O)c1`, the “viability change, negative = cytotoxic” value was 16.6%.

As for `CC(=O)OC[C@H]1O[C@@H](n2ncc(=O)[nH]c2=O)[C@H](OC(C)=O)[C@@H]1OC(C)=O`, the “viability change, negative = cytotoxic” value was 1.87% [at 42.5 µM].

For the molecule `Cc1[nH]c(C)c(Cl)c(=O)c1Cl`, the viability change, negative = cytotoxic was 12.2% [at 19 µM].

As to `CN1C[C@H]2c3ccccc3Oc3ccc(Cl)cc3[C@@H]2C1`, the “viability change, negative = cytotoxic” value is 5.04% [at 42.5 µM].

Consider `CCCCC(CC)CN1C(=O)C2C3C=CC(C3)C2C1=O` (centres undefined), for which the “viability change, negative = cytotoxic” value was -23.7%.

Turning to `O=C1OC(=O)C2C3C=CC(C3)C12` (centres undefined), the “viability change, negative = cytotoxic” value was -2.65%.

Turning to `CC(=O)NO`, the “viability change, negative = cytotoxic” value was 6.12% [at 42.5 µM].

In the case of `O=CC1CC=CCC1` (centres undefined), the “viability change, negative = cytotoxic” value was 3.04%.

`CN(Cc1ccc(C(C)(C)C)cc1)Cc1cccc2ccccc12`: the “viability change, negative = cytotoxic” value was 9.81% [at 42.5 µM].

For the molecule `CC(C)Cc1ccc(C(C)C(=O)OCc2ccccn2)cc1` (centres undefined), the “viability change, negative = cytotoxic” value was 6.17% [at 42.5 µM].

On to `CCCCC/C=C\C/C=C\CCCCCCCC(=O)NC(C)c1ccccc1` (centres undefined), for which the “viability change, negative = cytotoxic” value is -10.7% [at 42.5 µM].

As for `O=[N+]([O-])c1ccc2[nH]ncc2c1`, the “viability change, negative = cytotoxic” value was 2.39%.

For the molecule `NCC(=O)CCC(=O)O`, the “viability change, negative = cytotoxic” value is 15.7% [at 42.5 µM].
